# Lassa entry inh: qHTS for Inhibitors of binding or entry into cells for Lassa Virus | actives 1.2% (n = 300,000) | AID 540256, 2011 | Potency, µM (titrated, usually from 37.9 µM), hits mostly inhibitors | Lassa virus pseudotype entry inhibition, cell reporter; calls by dose curve; tested in HEK293 cells; also: nearly all actives have a fitted effect of over 50% in size
# Shiga toxin inh: A qHTS for Small Molecule Inhibitors of Shiga Toxin; Vero cells, Shiga toxin protein synthesis inhibition reporter; inhibition, % at 38.7 µM; actives 9.2% (n = 290,000); in the data active = inhibition mostly above about 28%, no sharp cut-off; inactive = mostly below about 43%
# CHX counter: Cycloheximide Counterscreen for Small Molecule Inhibitors of Shiga Toxin; actives 12% (n = 300,000); max response, %; cell reporter, cycloheximide protein synthesis inhibition counterscreen; in the data active = max response mostly above about 13%, no sharp cut-off; inactive = mostly below about 14%; also: read at 38.3 µM for the half of the compounds with a filed dose
# Marburg entry inh: qHTS for inhibitors of binding or entry into cells for Marburg Virus; actives 1.8% (n = 300,000); Potency, µM (titrated, usually from 37.8 µM), most hits filed as inhibitors; Marburg virus pseudotyped entry inhibition, cell reporter; calls by dose curve; tested in HEK293 cells
# Numbers stand for hits; - = inactive; ? = inconclusive; . = not tested or not shown. This is a sample that favours compounds with a hit; in the whole collection about 12% have one here.
SMILES,Lassa entry inh,Shiga toxin inh,CHX counter,Marburg entry inh
COc1ccccc1C(=O)N1CCCCC1CCN1CCOCC1 (centres undefined),-,.,.,-
COc1ccc(S(=O)(=O)Nc2cc3c4c(c2)C(C)C(=O)N4CCC3)cc1OC (centres undefined),-,.,.,-
CCc1nc2ccccc2n1CC1CC1(Cl)Cl (centres undefined),-,-,-,-
NC(=O)c1ccccc1NC(=O)COc1ccc(Cl)cc1,.,90,29,.
C#CCN1C(=O)[C@]2(O[C@H](COc3ccccc3)CC3=C2CCC3)c2ccccc21,?,.,.,-
Cc1nc2cc(-c3ccccc3)nn2c(C)c1CCC(=O)NCc1ccco1,.,68,39,.
COc1ccc(Cc2nc3ccc(C(=O)NC(C)Cc4ncccc4C)cc3o2)cc1OC (centres undefined),?,-,29.7,?
O=C1CC(c2ccccc2)=NN1c1nc(-c2ccccc2)cs1,?,-,-,-
Clc1ccccc1Sc1cnc2ccccc2n1,-,-,22.5,-
COc1ccc(Cc2nc3ccc(C(=O)NCc4ncc(C)[nH]4)cc3o2)cc1OC,.,-,-,.
Cc1onc(-c2ccccc2)c1C(=O)NC(=S)NNC(=O)c1ccccc1O,?,-,-,3.2µM
Cc1oc(-c2cccc(Cl)c2)nc1CS(=O)(=O)CC(=O)NC(C)CCc1ccccc1 (centres undefined),-,.,.,?
COc1cc(C(=O)Nc2cccc(S(=O)(=O)N3CCCC3)c2)cc(OC)c1C,.,-,-,.
NC(=O)C1CCN(C(=O)c2ccc3nc(N4CCCCC4)sc3c2)CC1,-,71,35,?
CC1(C)COC(c2ccc3c(c2)OCO3)OC1,-,.,.,-
COC(=O)N(/C=C/c1ccc(OC)cc1)CCc1ccc(OC)c(OC)c1,.,.,.,-
Nc1c(-c2ccccc2Cl)cnn1-c1cccc([N+](=O)[O-])c1,-,-,-,-
O=C(Nc1ccccc1)c1ccc(-c2ccccc2Cl)o1,-,-,38,-
O=c1[nH]c(COc2ccc(Cl)cc2Br)nc2ccccc12,?,126.5,50.7,?
O=C(Nc1ccccc1)C1=C[C@H](c2ccccc2)C[C@H](OCc2ccc(CO)cc2)O1,.,52.6,31.6,.
CCc1ccc(NC(=O)CC2C(=O)N(c3ccc(OC)cc3)C(=O)N2Cc2ccc(OC)cc2)cc1 (centres undefined),-,.,.,.
C=CCc1cccc2cc(C(=O)NC3CCCCC3)c(=O)oc12,-,87.9,-,-
COc1cccc(NC(=O)c2cccc(C(=O)Nc3cccc(OC)c3)c2)c1,-,-,-,-
c1ccc(-c2nnnc3ccccc23)cc1,-,-,-,-
CCOC(=O)c1cc(-c2csc(COc3ccccc3Cl)n2)on1,-,-,-,-
SMILES,Lassa entry inh,Shiga toxin inh,CHX counter,Marburg entry inh
Cc1ccc(Sc2ccc(N3CCCC(C(=O)Nc4ccc(Cl)cc4)C3)nn2)cc1 (centres undefined),?,.,.,-
Cc1ccc(S(=O)(=O)NCC(=O)OCc2ccccc2Br)cc1,-,-,-,-
Fc1cccc(/C=N/Nc2ccccn2)c1,-,81.1,55.8,-
CCOc1ccc(C(=O)C(CCC(CN(C)C)C(=O)c2ccc(OCC)cc2)CN(C)C)cc1 (centres undefined),4.11µM,-,-,1.03µM
Cc1ccc(NC(=O)CSc2nc3nc(C)c(Cc4ccccc4)c(C)n3n2)cc1,-,.,.,.
CCCSc1ncnc2c1c(-c1ccccc1)cn2-c1ccccc1OC,-,.,.,-
O=C(Nc1ccc(F)cc1)c1ccc2nsnc2c1,.,64,46,.
CCOC(=O)C1CCCN(C(=O)c2ccc3nc(-c4cccc(OC)c4)oc3c2)C1 (centres undefined),?,72,32,?
CCCc1ccc2oc(C(=O)N(Cc3nccn3C)C(C)C)c(C)c2c1,.,35,21,.
Cn1c(-c2ccccc2)cnc1SCc1nc2ccccc2c(=O)[nH]1,-,114,27,-
CCOC(=O)c1c(C)[nH]c(C(=O)C(C)OC(=O)c2cccc(OCc3c(C)noc3C)c2)c1C (centres undefined),?,-,17,?
O=C(Nc1nncs1)C1c2ccccc2Oc2ccccc21,-,-,-,-
Cc1cccc(OCc2nnc(SCc3cc(=O)n4cc(Br)ccc4n3)o2)c1,-,-,-,-
Cc1c(N=Nc2c(-c3ccc([N+](=O)[O-])cc3)[nH]n(C(N)=S)c2=O)cccc1[N+](=O)[O-],?,-,-,2.82µM
COc1ccc(C)cc1NC(=O)C1COc2ccccc2O1 (centres undefined),-,103,38,?
CCCCN1C(=O)N(c2nnc(C(C)(C)C)s2)C(O)C1c1ccc(C)cc1 (centres undefined),.,-,17,.
COc1ccc(OCCCC(=O)N(C)CC(=O)Nc2ccccc2Cl)cc1,-,-,-,-
Cc1cccc(CNCc2ccccc2)c1,-,-,-,-
Nc1c(C(=O)N/N=C/c2ccc(Cl)cc2)cnn1-c1ccccc1,?,-,-,-
COC(=O)c1ccc(CSC2=NCCS2)cc1,?,79.3,60.9,-
O=C(C1CCCCC1)N1C[C@H](O)[C@H](n2cc(C3CC3)nn2)C[C@@H]1c1ccc(Cl)cc1,-,.,.,.
COc1ccc2c3c(ccc2c1)C(=O)/C(=C/O)CC3,?,.,.,-
O=C(NCCCN1CCN(c2ccccc2)CC1)c1nnc(Cc2ccc(F)cc2)o1,-,.,.,.
COC(=O)c1ccccc1NC(=O)Cn1c(=O)n(-c2cccc(OC)c2)c(=O)c2c(C)c(C(=O)N(C)C)sc21,-,.,.,.
O=C(Nc1cccc(C(=O)O)c1)/C(=C\c1ccc2c(c1)OCO2)NC(=O)c1ccc(Br)o1,-,45.4,16.4,-
SMILES,Lassa entry inh,Shiga toxin inh,CHX counter,Marburg entry inh
c1ccc(Nc2nc3ccccc3[nH]2)nc1,?,85.7,70.3,-
Cc1ccc(S(=O)(=O)NC(Cc2ccccc2)C(=O)O)cc1C (centres undefined),-,-,-,-
NC(=O)c1ccccc1NCC(=O)c1ccc(Cl)cc1,-,-,-,-
O=C(OCC(=O)N1CCc2ccccc2C1)c1cc(=O)[nH]c2ccccc12,.,59,33,.
O=C(NNC(=S)Nc1ccc(F)c(Cl)c1)c1ccccc1Br,-,42.7,-,-
O=C(O)C/C(=C\c1ccc(N2CCOCC2)c([N+](=O)[O-])c1)c1nc2ccccc2s1,.,-,20,.
CCC(=O)Nc1c(C(=O)Nc2cccc(OC)c2)oc2ccccc12,-,-,17.7,-
CCOC(=O)c1ccc(NC(=S)N2CCN(C(=O)C3CCCO3)CC2)cc1 (centres undefined),.,-,-,.
COc1ccc(/C=N\NC(=O)C2=NNC(=O)C2C)cc1 (centres undefined),-,42.4,24.9,?
O=C(c1ccc(-c2nnc(-c3ccccc3)o2)cc1)N1CCCCCC1,-,83,-,-
CCOc1ccc(C(=O)OCC(=O)N(Cc2ccccc2)Cc2ccccc2)cc1OC,?,.,.,-
Cn1c(N=Nc2ccccc2)nc2ccccc21,?,-,-,?
CN(C)C(=S)SCC(=O)NCc1ccc(F)cc1,-,51,29,?
COc1ccc(-c2cc(=NCC(=O)O)c3ccccc3o2)cc1,.,62,28,.
CCN(CC)S(=O)(=O)c1cccc(C(=O)Nc2ccc(S(=O)(=O)NC3=NCCCCC3)cc2)c1,-,.,.,-
CCN(c1ccccc1)c1nc2ccsc2c(=O)s1,-,-,23,-
Nc1ccc2oc3ccc(N)cc3c(=O)c2c1,?,-,37.8,-
COc1ccc(NC(=O)CSc2ncnc3c2cnn3CCc2ccccc2)cc1,11.2µM,-,-,?
CC(=O)c1ccc(C)cc1OC(=O)c1cccc(F)c1,-,-,-,?
C=CCn1c(CCC(=O)O)ccc1-c1ccccc1,-,-,-,-
COc1ccc(NC(=O)c2cc3ccccc3o2)cn1,.,.,36.2,.

# From PubChem
